Screening results (PubChem BioAssay)
hgDAF-12 ag: agonists of H. glycines DAF-12 nuclear receptor. HEK293 GAL4-hgDAF12 UAS-luciferase reporter, agonist luminescence; normalized to butyrate control. activation, % at 6.8 µM. 1.8% of 370,000 active;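 active means activation above a cutoff set at the mean of all screened compounds plus 3 SD, cut at about 10% in these data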;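 further: 0% = DMSO wells and 100% = sodium butyrate wells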
DAX1 inh-1: inhibitors of DAX1 repression of SF-1 activated StAR promoter; inhibition, % at 6.8 µM; HEK293T StAR-luciferase reporter, SF-1/DAX-1 repression relief; AID 652010; 1.1% of 370,000 active;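 active means inhibition above the mean over all tested compounds plus 3 SD, cut at about 3.6% in these data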;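 further: 0% = DAX-1 cells with DMSO and 100% = cells lacking DAX-1 with DMSO; higher inhibition means more luminescence from relief of DAX-1 repression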
ssDAF12 agonist: activators of S. stercoralis DAF-12 nuclear receptor. activation, % at 6.8 µM. 1% of 370,000 active. HEK293 ssDAF-12/GRIP1 lit1-tk-luc reporter, luminescence; % of 3 µM dafachronic acid response;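 active means activation above the mean over all tested compounds plus 3 SD, cut at about 0.9% in these data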;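 further: 0% = DMSO-only wells and 100% = 3 µM delta7-dafachronic acid wells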
hcDAF12 agonist: H. contortus DAF-12 activation, primary screen; 1.4% of 370,000 active; activation, % at 6.8 µM; HEK293 hcDAF-12 lit1-tk-luc reporter, luminescence; 0% DMSO, 100% Δ7-dafachronic acid; AID 652067;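 active means activation above the mean of all tested compounds plus 3 SD, cut at about 5.5% in these data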;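 further: 100% = response to 3 µM Δ7-dafachronic acid high control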
DAX1 inh-2: NR0B1 (DAX1) inhibition; P51843; HEK293 Gal4-DAX1 luciferase reporter, luminescence; inhibition, % at 6.75 µM; 0.99% of 340,000 active; AID 504766;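 active means inhibition above the mean over all tested compounds plus 3 SD, cut at about 4.2% in these data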;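 further: 0% = DAX1-transfected cells with DMSO and 100% = empty-vector control cells with DMSO; inhibition shows as a rise in luminescence from relieved DAX1 repression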
Target sequence (P51843 207-470 limits assumed): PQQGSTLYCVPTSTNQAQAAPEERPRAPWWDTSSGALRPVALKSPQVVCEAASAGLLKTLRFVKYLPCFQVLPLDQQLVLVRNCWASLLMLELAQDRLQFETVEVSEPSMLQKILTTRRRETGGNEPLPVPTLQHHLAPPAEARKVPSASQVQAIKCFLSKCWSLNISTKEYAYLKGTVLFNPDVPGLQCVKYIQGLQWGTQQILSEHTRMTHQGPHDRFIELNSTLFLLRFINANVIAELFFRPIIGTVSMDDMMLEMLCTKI
AHR activator: activates the human aryl hydrocarbon receptor. P35869. AHR-responsive luciferase reporter cells, luminescence. activation, % at 5 µM. 2.5% of 320,000 active. AID 2796; in the data active means activation above about 47%;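 further: 0% = vehicle wells and 100% = reference agonist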
hgDAF12 conf: confirmation of H. glycines DAF-12 agonists | AID 743050 | HEK293 GAL4-hgDAF12 luciferase reporter, agonist mode; percent of butyrate response | 80% of 3,300 active | activation, % at 6.8 µM | shares compounds with hgDAF-12 ag;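 active means mean activation over triplicate wells above the hit cutoff derived from the earlier primary screen, cut at about 11% in these data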;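 further: 0% = DMSO low control and 100% = 2 mM sodium butyrate high control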
LXRb DAF12 ctr: activates human LXR-beta, counter-screen for DAF-12 agonists. 3,300 tested, under 10 active. activation, % at 6.8 µM. HEK293 Gal4-LXR luciferase reporter, 24 h. shares compounds with hgDAF-12 ag;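 active means mean activation of the triplicate above a set limit carried over from the primary screen, none filed active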
Starred values were filed as active, the others as inactive; . = no result shown. Most compounds without a hit are left out; they make up all but 5.7% or so of the library.

SMILES	hgDAF-12 ag	DAX1 inh-1	ssDAF12 agonist	hcDAF12 agonist	DAX1 inh-2	AHR activator	hgDAF12 conf	LXRb DAF12 ctr
O=c1c(O)c(-c2ccc(O)cc2)oc2cc(O)cc(O)c12	15*	2	-1	2	3	2	5	0
Cc1nn2c(N)c(-c3ccccc3)cnc2c1-c1ccc(Cl)cc1	14*	1	1	3	1	64*	17*	0
Cc1cc2ccccc2nc1SCC(=O)NC1CCCCC1	-2	0	-1	-2	0	-1	.	.
Nc1c(OS(=O)(=O)c2ccccc2)cccc1OS(=O)(=O)c1ccccc1	18*	4	0	1	3	.	14*	1
CCOC(=O)c1ccccc1NC1c2ccccc2C(=O)N1c1ccc(C)cn1 (configuration not stated)	15*	3	0	3	1	0	6	0
CC(C)CC(=O)Nc1cc2nn(-c3ccccc3)nc2cc1Cl	1	0	-1	1	2	20	.	.
COc1ccc(CNC(=O)N2CCN(c3cccc(Cl)c3)CC2)cc1OC	-4	0	-2	-2	-1	-1	.	.
Cc1cccc(NC(=O)COc2ccc(Br)cc2/C=N/O)c1	15*	3	0	5	1	19	11*	0
COc1cc(/C=N/OCC(=O)Nc2cc(C)cc(C)c2)ccc1OCc1ccc(Cl)cc1	16*	1	-1	5	-1	13	10	1
CCCCN(CC)CCNC(=O)c1cc2c(C)nc3ccccc3c2o1	17*	2	0	5	2	23	1	0
Cc1nnc(SCC(=O)Nc2ccc(-c3nc4ccccc4s3)cc2)s1	20*	4	1	6.0*	3	11	20*	1
CC1Cc2cc(-c3csc(NC(=O)CCl)n3)ccc2N1C(=O)C1CC1 (configuration not stated)	10	3	-1	3	1	.	.	.
Cc1cccn2c(CN3CCCN(C=O)CC3)c(C(=O)N(C)CCc3ccccc3)nc12	0	1	-1	2	1	10	.	.
Fc1ccc(/C=N/Nc2nccnc2Cl)cc1	14*	1	0	4	6.1*	18	6	0
CCCCN1CCc2c([nH]c3ccc(C)cc23)C1=O	15*	3.9*	1	4	2	-2	9	0
O=C(/C=C/c1ccc(Br)cc1)NC(=O)c1ccccc1O	13*	3	0	5	0	20	12*	1
c1ccc(-c2noc(-c3cccnc3)n2)nc1	14*	3	0	1	1	-6	12*	0
Cc1cccc(NC(=O)c2ccc(N3CCOCC3)c([N+](=O)[O-])c2)n1	14*	1	-1	0	2	3	5	0
O=S(=O)(Nc1nc2ccccc2s1)c1ccc(Br)s1	1	0	1	4	-1	16	.	.
Cc1cc(C(=O)CSc2nnnn2C)c(C)n1-c1cccc(F)c1	14*	2	-1	3	2	2	15*	1
O=C(CN(C(=O)CNS(=O)(=O)c1ccccc1)c1ccc2c(c1)OCCO2)NCc1ccco1	15*	0	-1	-1	2	0	1	0
COc1ccc(NC(=O)CSc2nnc(C3CCCCC3)n2N)cc1OC	1	0	-1	0	1	1	.	.
Cc1cc(NC(=O)OC2CCCCC2)ccc1[N+](=O)[O-]	17*	1	0	2	1	2	14*	1
CCN(CC)c1ccc(NC(=S)NC(=O)c2ccco2)cc1	16*	3	-2	0	0	3	6	0
COc1ccc(N2C(=O)c3ccccc3NC23CCCC3)cc1	14*	4.5*	0	4	0	-4	9	0
SMILES	hgDAF-12 ag	DAX1 inh-1	ssDAF12 agonist	hcDAF12 agonist	DAX1 inh-2	AHR activator	hgDAF12 conf	LXRb DAF12 ctr
O=C(Nc1nc2c(s1)C(=O)CCC2)c1ccccc1	16*	3	0	5	0	2	17*	1
O=C(NNC(=S)Nc1ccccc1)c1cccs1	7	1	-1	0	3	-1	.	.
Cc1csc(NC(=O)c2ccc(Cl)cc2[N+](=O)[O-])n1	14*	1	0	1	1	12	11*	0
COc1cc(C(=O)NC2(C(F)(F)F)NC(=O)N(CCCc3ccccc3)C2=O)cc(OC)c1OC (configuration not stated)	-1	-1	-2	-1	-3	0	.	.
O=C(NCCCn1ccnc1)Nc1ccc(Cl)cc1	1	0	-1	-1	2	21	.	.
CCOc1ncccc1C(=O)OCc1ccc(Cl)cc1	1	-1	-1	0	2	0	.	.
CC(=O)CSc1nc(N)c(C#N)c(-c2cccs2)c1C#N	-2	-1	-2	-3	-2	-2	.	.
O=C(NCCc1cn2ccccc2n1)c1cc(COc2ccc3ncccc3c2)on1	-6	-5	-3	-5	-4	-5	.	.
Cc1scc(C(=O)N/N=C/c2ccco2)c1C	10	2	0	0	1	7	.	.
CCCn1c(NCc2ccc(N(C)C)cc2)nc2ccccc21	3	1	-1	-2	0	29	.	.
COc1ccc(NC(=O)c2ccc(OC(F)F)cc2)cc1Cl	17*	3.7*	1.4*	5	1	26	12*	0
CCc1cc(C(=O)NNC(=S)Nc2cc(C)ccc2C)cs1	-2	0	-1	-1	1	-1	.	.
CC(=O)c1ccc(NC(=O)c2ccc3snnc3c2)cc1	14*	4	-1	1	0	10	12*	1
CC(C)c1ccc(NC(=S)NC2CCCCCC2)cc1	16*	2	-1	2	-1	12	9	0
N=C1C(=O)OCC1c1ccccc1NC(=O)c1ccc(F)cc1 (configuration not stated)	-1	0	0	0	1	6	.	.
CS(=O)(=O)Nc1ccc(C(=O)Nc2ccccc2Cl)cc1	5	0	-1	0	.	-1	.	.
FC(F)(F)c1ccccc1Cc1c(C2CCCCC2)nc2ccc(Cl)cn12	-1	-1	-1	0	.	.	.	.
Cn1c(SCC2CCCCC2)nnc1-c1ccco1	15*	1	0	1	.	.	15*	0
O=C(COC(=O)c1ccccc1Br)Nc1ccc(F)cc1	4	1	-1	-1	1	1	.	.
